About 83,000 compounds went through this panel and 20% of them were active in at least one assay; those are over-represented in the sample as a whole.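 Treatment: one concentration, 48 hours, 96-well format. Scoring: percent growth, with anything below 10 considered active.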 Unmarked numbers belong to inactive results. Calls of active or inactive are those of the source.

From PubChem BioAssay (NCI) come the findings set out here.

The assay relates to HL-60(TB) leukemia. Briefly: NCI-60 one-dose screen, 48 h (100 = growth as untreated, 0 = no growth, -100 = all killed). The following applies: 10 µM unless noted.
As for `CNc1ccccc1C(=O)N/N=C/C=C/c1ccccc1`, the growth is -32.6% (active). With `COc1ccc(/C=C2/C(=O)N=C3N2NC(c2ccccc2)=CN3c2ccccc2)cc1`, the growth was 101%. Next, `Nc1c(C(=O)Nc2cccc3cnccc23)sc2nc3c(cc12)C(=O)CCC3`: 60.2%. `CCC1=C[C@H]2CN(CCc3c([nH]c4ccccc34)[C@@](C(=O)OC)(c3cc4c(cc3OC)N(C)[C@H]3[C@@](O)(C(=O)OC)[C@H](OC(C)=O)[C@]5(CC)[C@@H]6C[C@@H]6CN6CC[C@]43[C@@H]65)C2)C1`: the growth is -33.4% (active). Consider `Cc1csc(NC(c2ccccc2)c2c(C)nc3ccccn23)n1` (stereo not given), for which the growth is 111%. As for `COc1ccc2c(c1)c(-c1noc(C(=O)c3cn(C)c4ncc(Br)cc34)n1)cn2C`, the figure is 98.2%; as for `Cc1ccc(S(=O)(=O)NCN2C(=O)c3ccccc3C2=O)cc1`, 106%; as for `O=c1cc(C(F)(F)F)c2cc(-c3cc4ccccc4c(=O)o3)c(O)cc2o1`, 38.3%.

Turning to `COc1ccc2c(c1)cn1c3ccc(OC)cc3[nH]c(=O)c21`, the growth was -53.8% (active). Consider `CCCCCCCCNC(=O)[C@@H](N)CSCOC(C)=O`, for which the growth is 83.6%. Next, `CCOC(=O)CC1CSC(N/N=C/c2ccc(F)c(Br)c2)=N1` (stereo not given): 93.6%; `CC(C)(C)OC(=O)N1C/C(=C\c2cccs2)C(=O)/C(=C/c2cccs2)C1`: 96.7%.

With `COc1cccc2c1Cc1ccccc1-2`, the growth was 97.5%. Next, `N#C/C(=C\c1cccc2cnccc12)n1nnc2cccc(F)c21`: 1.65% (active); `COc1ccc(-c2cc(-c3cc(OC)ccc3OC)nc(SCC(C)=O)c2C#N)cc1`: 86.3%. As for `COc1cc([C@@H]2c3cc4c(cc3[C@H](SC(=N)N)[C@H]3COC(=O)[C@H]23)OCO4)cc(OC)c1OC`, the figure is -18.8% (active). Consider `Cc1ccc(C2=N[C@H]3CCC[C@@H]3N(c3ccccc3)C(C(Cl)Cl)=N2)cc1`, for which the growth was 93.2%.

As to `COc1ccc2nc(-c3ccc(-c4noc(-c5cc(OC)c(OC)c(OC)c5)n4)cc3)[nH]c2c1`, the growth was 74.4%. As to `C=C1C(=O)O[C@H]2[C@H]1CC/C(COC(=O)/C=C\C(=O)NCc1ccc(Cn3c(=O)sn(CCCCC)c3=O)cc1)=C\CC[C@@]1(C)O[C@@H]21`, the growth was -17.6% (active). Next, `C#CCNCCN1C(=O)c2ccc3c4c(ccc(c24)C1=O)C(=O)N(CCNCC#C)C3=O`: -18.4% (active).

`O=C(COc1ccc(/C=C2\Oc3ccccc3C2=O)cc1)Nc1nccs1`: the growth is -36.2% (active). Take `CCN1CCN(C(=O)[C@]23CCC(C)(C)C[C@@H]2C2=CC[C@@H]4[C@@]5(C)C/C(=C/c6ccncc6)C(=O)C(C)(C)[C@@H]5CC[C@@]4(C)[C@]2(C)CC3)CC1`: the growth is -33.8% (active). In the case of `CCCCOc1ccc(/C=C2/SC(N3CCOCC3)=NC2=O)cc1OCC`, the growth is 101%.

For `O=C(Oc1c(Cl)c(Cl)c(Cl)c(Cl)c1Cl)C1CCCN1C(=O)OCc1ccccc1` (stereo not given), the growth was -12.5% (active). Next, `CCOC(=O)C1=C(C)NC(SCc2cc(=O)oc3ccc(F)cc23)=N[C@@H]1c1cccc2ccccc12`: 78.4%; `NC1(N2SC(S)=C3CCCC=C32)CCCCC1`: 89.6%. `Cc1nc2cc(Nc3nc(Nc4ccc(F)cc4)nc(-c4cccs4)n3)ccc2n1Cc1ccccc1`: the growth was 28.1%.

On to `CCCCCCCCc1cc(Cl)c(O)c(Cl)c1`, for which the growth is 101%. Regarding `COc1cc2nc(Nc3ccc(F)cc3)nc(N)c2cc1OC`, the growth was 79.4%. Regarding `CC1OC(n2c3ccccc3c3c4c(c5c6ccccc6[nH]c5c32)C(=O)N(CCN2CCCC2)C4=O)CC(O)C1O` (stereo not given), the growth was 44.2%.

Turning to `Oc1c(I)cc(I)cc1CNCCN(Cc1ccccn1)Cc1ccccn1`, the growth is -31.5% (active). As to `O=C(Cc1n[nH]c(=O)c2ccccc12)OCc1c(Cl)cccc1Cl`, the growth was 33.7%. Take `COc1ccc(-c2ccc(-c3ccc(C(=N)N)nc3)s2)cc1Cl`: the growth is -48.7% (active). Turning to `C=C(C)[C@@H]1CC[C@]2(C(=O)O)CC[C@]3(C)[C@H](CC[C@@H]4[C@@]5(C)C[C@@H](CC#Cc6ccccc6C)C(=O)C(C)(C)[C@@H]5CC[C@]43C)[C@@H]12`, the growth is -14.7% (active).

As to `COc1ccc(/C=C/c2c(C(=O)/C=C/c3ccc(F)cc3)c(C)nc3ccccc23)cc1`, the growth is 24.2%. As for `S=C1CCCC(=S)N1`, the growth was 101%.

On to `COc1cnc2c(c1)C(=O)c1c-2n(CCCCl)c(=O)c2ccncc12`, for which the growth was 15.8%. As for `CN1CCN(CCCOc2ccc3ncnc(Nc4ccc(Oc5cccc(C(F)(F)F)c5)c(Cl)c4)c3c2)CC1`, the figure is -45.9% (active); as for `COc1ccc2c(c1)C(=O)c1c-2c(=O)n(CCCN(C)C)c2cc(OC)c(OC)cc12`, 74.8%. Take `COc1ccc(-c2c[nH]c(C(=O)O)c2-c2cc(OC)c3c(c2OC)OCO3)cc1`: the growth was 105%.
